System: JAK3(JH1domain-catalytic)
Details: Compound Concentration (nM):1000
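Note: KINOMEscan scanMAX binding as percent activity remaining versus control; lower means stronger binding.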

Compound	Percent Control [%]
CN(C)CCNC(=O)Nc1ccc(N(C)c2ccnc(Nc3ccc(CS(C)(=O)=O)cc3)n2)cc1.Cl [GW830900A]	40
COc1cc(/C=N/Nc2ncnc3[nH]ncc23)ccc1O [GW578748X]	47
COc1ccc2cc(-c3c(-c4ccncc4)nc(-c4ccc(S(C)(=O)=O)cc4C)n3C)ccc2c1 [SB-633825]	63
COc1ccc(COc2ccc(Cc3cnc(N)nc3N)cc2OC)cc1 [GW632580X]	77
COc1cccc(-n2ncc3c(N/N=C/c4ccncc4)ncnc32)c1 [GW784752X]	83
CN(C)c1cc2c(Nc3ccc4c(cnn4Cc4ccccc4)c3)ncnc2cn1 [GW282974X]	99
Cc1cc(O)cc(C)c1/C=C/c1cncc(C(N)=O)c1 [GW435821X]	100
NS(=O)(=O)c1ccc(N/N=C2\C(=O)Nc3ccc(-c4cnco4)cc32)cc1 [GW276655]	16
O=C(Nc1n[nH]c2nc(-c3ccc(O)cc3)c(Br)cc12)C1CC1 [SB-725317]	6.9
NS(=O)(=O)c1ccc(Nc2ncc(-c3ccccc3)o2)cc1 [GW572399X]	71
Cl.O=C(O[C@H]1CN[C@H](C#Cc2cc3ncnc(Nc4ccc5c(cnn5Cc5ccccc5)c4)c3s2)C1)N1CCOCC1 [GSK200398A]	90
COc1ccccc1-c1cc(/C=C2\C(=O)Nc3ncc(Br)cc32)cc(Br)c1O [GW442130X]	55
CC1=C(C(=O)Nc2ccc3[nH]ncc3c2)C(c2ccc(Cl)c(Cl)c2)CC(=O)N1 (stereo not shown) [GSK299115A]	9.3
COc1cc2ncnc(Nc3ccc4c(cnn4Cc4ccccc4)c3)c2cc1OC.Cl [GW282449A]	100
O=C1Nc2ccc(C(=O)c3ccco3)cc2C1=Cc1cc(Cl)c(O)c(Cl)c1 [GW406108X]	2.1
CC(C)COC(=O)c1ccc2c(c1)/C(=C/Nc1ccc(S(N)(=O)=O)cc1)C(=O)N2 [GW416981X]	14
Cl.O=S1CCN(Cc2ccc(-c3ccc4ncnc(Nc5ccc(OCc6ccccc6)c(F)c5)c4c3)o2)CC1 [GW576924A]	100
CCn1c(-c2nonc2N)nc2c(C#CC(C)(C)O)nc(OCCNC)cc21.Cl [GSK949675]	87
COc1cc(C=NNc2ncnc3c2cnn3-c2ccccc2)ccc1O [GW513184X]	81
Cl.O=C(Nc1ccc(Oc2ccc3[nH]c(NC(=O)c4ccccc4)nc3c2)cc1)Nc1cc(C(F)(F)F)ccc1F [GW709042A]	77
Nc1ncnc2occ(-c3ccc(NC(=O)Nc4cc(C(F)(F)F)ccc4F)cc3)c12 [GW770249X]	100
NS(=O)(=O)c1ccc(N/N=C2\C(=O)Nc3ccc(C(=O)NCc4ccncc4)cc32)cc1 [GW300657X]	37
C/C(Nc1ccc(S(N)(=O)=O)cc1)=C1/C(=O)Nc2ccccc21 [GW335962X]	52
C[C@@H](Oc1cc(-n2cnc3ccc(OC4CCN(C)CC4)cc32)sc1C(N)=O)c1ccccc1Cl [GSK579289A]	7.2
COc1ccc2[nH]c3c4[nH]c5ccc(OC)cc5c4c4c(c3c2c1)C(=O)NC4=O [GW296115X]	47
CN1CCN(C(=O)c2ccc(NC(=O)Nc3ccc(N(C)c4ccnc(Nc5ccc(CS(C)(=O)=O)cc5)n4)cc3)cc2)CC1.Cl [GW830263A]	5.4
CCc1ccc(Oc2nccc(-c3c(-c4ccc(F)cc4)ncn3C3CCNCC3)n2)cc1 [SB-242719]	100
NS(=O)(=O)c1ccc(N/N=C2\C(=O)Nc3ccc(Cl)cc32)cc1 [GW280670X]	100

From publication PMC7826789 (International Journal of Molecular Sciences, 2021)
